# Measurements as given in PubChem BioAssay.
# Where “and” joins values, the source holds several entries; their conditions need not be identical. Equal values may be shown once. The source holds several records for some structures; these can differ, active in one and inactive in another. Calls of active or inactive are those of the source.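 The calls were made as follows, unless noted: active = thallium flux through the channel raised or lowered by more than 3 SD from vehicle-only wells, actives on both sides; inactive = the rest.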
# Columns and labels:
# [1] = Wnt pathway potentiators raising nuclear beta-catenin – imaging, WNT3A-conditioned medium, mouse C2C12, NPC library, primary screen (AID 1117326; in the data active = nuclear beta-catenin stimulation mostly above about 4.2%, no sharp cut-off; inactive = mostly below about 10%); conditions: stronger effect = higher value
# [2] = stimulators of insulin release from INS-1E, primary screen, cell-based, 5 mM glucose, NPC library (AID 1117329;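 active = compound raises insulin release from rat beta cells at 5 mM glucose, no numeric limit stated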); conditions: rat INS-1E insulin secretion, at 10 µM, stronger effect = higher value
# [3] = growth inhibition of GSK3B-pretreated HCT116 cells – cell-based, CellTiter-Glo, 0.2 to 20 µM (AID 1117336;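 active = compounds lowering colon cancer cell viability after pretreatment blocking the GSK3B kinase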); conditions: HCT116 viability after GSK3B inhibitor, at 20 µM, stronger effect = higher value
# [4] = inhibition of endothelial tube formation, primary screen, imaging, VEGF stimulated, CD31 staining, tube area, NPC library (AID 1117340;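 active = compound that reduces growth-factor-driven endothelial tube area in a mixed cell culture, no cutoff stated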); conditions: VEGF-stimulated ADSC/ECFC co-culture, at 10 µM, stronger effect = higher value
# [5] = GLP1 release stimulators, primary, NCI-H716, NPC library (AID 1117341;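 active = compound raises GLP1 secretion from the human gut endocrine cells, with no numeric limit stated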); conditions: NCI-H716 cells, at 10 µM, stronger effect = higher value
# [6] = HCT116 colon cancer cell growth inhibition, primary screen, CellTiter-Glo luminescence, NPC library (AID 1117342;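 active = compounds that lower survival of HCT116 colon cancer cells in the luminescence readout, no numeric limit stated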); conditions: at 20 µM (top of the series)
# [7] = reduced SW480 viability measured with CellTiter-Glo, NPC library, primary (AID 1117343;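 active = compounds that lower viability of the colon cancer cells in the luminescence readout, with no numeric limit stated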); conditions: CellTiter-Glo luminescence; at 20 µM (top of the series)
# [8] = NPC library primary testing for decreased DLD-1 cell viability via CellTiter-Glo (AID 1117346;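 active = compounds that lower survival of DLD-1 colon cancer cells in the luminescence readout, no cutoff given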); conditions: DLD-1 viability, CellTiter-Glo luminescence; at 20 µM (top of the series)
# [9] = target: 6-phosphogluconate dehydrogenase, decarboxylating (Homo sapiens) (UniProt P52209); test: inhibition of human phosphogluconate dehydrogenase – biochemical, recombinant enzyme, NADPH absorbance, primary screen (AID 1159550;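 active = at least 20% inhibition of 6-phosphogluconate dehydrogenase activity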); conditions: recombinant 6PGD, NADPH absorbance 341 nm; at 10 µM; stronger effect = higher value
# [10] = EMT-state selective cytotoxicity in co-culture – imaging, PC-3E GFP, TEM4-18 mCherry, primary screen (AID 1345086;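 active = compounds killing one labelled cell type while sparing the other, by normalised counts and ratio limits, not self-fluorescent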;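 as to all read-outs here: cells exposed to compound for 72 h before imaging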;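 as to red/green cell ratio (normalised): normalised mesenchymal count divided by normalised epithelial count so high means epithelial killing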); conditions: PC-3E GFP / TEM4-18 mCherry co-culture, imaging cell counts, at 1 µM; for red/green cell ratio (normalised): actives lie on both sides, counts scaled to control wells, 1 = unselective
# [11] = MELAS cybrid and Rieske KO viability enhancers – cell-based, MELAS cybrids, Rieske KO mouse fibroblasts, CellTiter-Glo, primary screen (AID 1508586;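 active = mean z-score across replicates of 1.96 or higher in either the MELAS or the Rieske mutant cell line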;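 also: z relative to plate mean and SD of compound and empty wells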); conditions: low glucose
# [12] = target: NAD(+) hydrolase SARM1 (Homo sapiens) (UniProt Q6SZW1); test: blocking NAD cleavage by SARM1 SAM-TIR – cell lysate, NAD-Glo luminescence (AID 1508614;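 active = compound whose remaining NAD level is above about 45 nM, limit read from the data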;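 also: higher remaining NAD means stronger inhibition of SARM1 NADase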); conditions: SAM-TIR HEK293T lysate NADase, at 1 µM, stronger effect = higher value
# [13] = target: Mitogen-activated protein kinase 7 (Homo sapiens) (UniProt Q13164); test: Gal4-ERK5 driven luciferase induction – cell-based, HTS, primary screen (AID 1508626;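 active = luciferase signal above three times the same-plate solvent-only control wells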;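 also: luciferase driven by Gal4-ERK5 fusion binding five Gal4 sites before minimal TATA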); conditions: HeLa Gal4-ERK5 transactivation, 18 h, at 5 µM, stronger effect = higher value
# F380Y = test: BK channel mutant inhibitors and activators – cell-based, U2OS BacMam, thallium flux, beta subunits, selectivity assay, profiling panel (AID 1259406); conditions: U2OS BacMam BK variants, at 30 µM;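 also: initial slope of Thallos dye fluorescence rise after thallium is added; log ratio against the mean of 0.3% DMSO vehicle wells on the same plate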
# F380Y/beta2Delta = test: as above; conditions: U2OS BacMam BK variants, at 30 µM
# [14] = target: Calcium-activated potassium channel subunit alpha-1 (Homo sapiens) + Leucine-rich repeat-containing protein 26 (Homo sapiens) (UniProt Q12791+Q2I0M4); test: as above; conditions: U2OS BacMam BK variants, F380Y/Slo1WT/gamma1, at 30 µM
# R275C = test: as above; conditions: U2OS BacMam BK variants, at 30 µM
# R275C/beta1 = test: as above; conditions: U2OS BacMam BK variants, at 30 µM
# R275C/beta2Delta = test: as above; conditions: U2OS BacMam BK variants, at 30 µM
# [15] = viability loss with induced miR-34 in A549 – imaging, A549 dox-inducible miR-34, nuclei and caspase counts, primary screen (AID 1347080;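 active = compounds whose cell count with miR-34 switched on is under 0.7 times the count with it off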); conditions: A549 miR-34 inducible, Hoechst nuclei count, 48 h; stronger effect = lower value; cell number ratio, induced over uninduced
# [16] = measured here: epithelial PC-3E GFP cell survival
# [17] = measured here: mesenchymal TEM4-18 mCherry cell survival
# [18] = MELAS cybrid survival, CellTiter-Glo 48 h, stronger effect = higher value
# [19] = Rieske KO mouse fibroblast survival, CellTiter-Glo 72 h
# Mitogen-activated protein kinase 7 (Homo sapiens), sequence (Q13164 whole entry, looked up, the tested form may be a part): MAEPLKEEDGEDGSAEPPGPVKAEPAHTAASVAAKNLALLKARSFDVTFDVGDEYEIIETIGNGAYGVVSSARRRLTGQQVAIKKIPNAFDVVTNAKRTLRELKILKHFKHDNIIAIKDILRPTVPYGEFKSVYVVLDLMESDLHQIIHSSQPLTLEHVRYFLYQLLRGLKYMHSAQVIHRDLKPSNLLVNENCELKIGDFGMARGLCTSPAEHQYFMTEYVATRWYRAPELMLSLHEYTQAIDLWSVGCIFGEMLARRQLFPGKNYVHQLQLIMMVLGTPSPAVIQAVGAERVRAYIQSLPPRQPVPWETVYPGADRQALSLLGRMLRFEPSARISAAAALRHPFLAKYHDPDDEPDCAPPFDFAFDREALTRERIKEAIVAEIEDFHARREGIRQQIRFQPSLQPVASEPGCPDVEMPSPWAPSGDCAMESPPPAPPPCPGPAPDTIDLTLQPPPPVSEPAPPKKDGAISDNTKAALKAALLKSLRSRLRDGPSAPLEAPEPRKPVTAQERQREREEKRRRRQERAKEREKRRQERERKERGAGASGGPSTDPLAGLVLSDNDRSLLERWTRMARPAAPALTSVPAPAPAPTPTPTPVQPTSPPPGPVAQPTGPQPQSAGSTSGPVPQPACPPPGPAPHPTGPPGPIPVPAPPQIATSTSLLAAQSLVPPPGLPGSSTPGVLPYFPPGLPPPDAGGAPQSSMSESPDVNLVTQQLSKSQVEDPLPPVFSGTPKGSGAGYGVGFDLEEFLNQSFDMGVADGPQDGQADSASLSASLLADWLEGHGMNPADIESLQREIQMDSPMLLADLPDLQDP
# 6-phosphogluconate dehydrogenase, decarboxylating (Homo sapiens), sequence (P52209 whole entry, looked up): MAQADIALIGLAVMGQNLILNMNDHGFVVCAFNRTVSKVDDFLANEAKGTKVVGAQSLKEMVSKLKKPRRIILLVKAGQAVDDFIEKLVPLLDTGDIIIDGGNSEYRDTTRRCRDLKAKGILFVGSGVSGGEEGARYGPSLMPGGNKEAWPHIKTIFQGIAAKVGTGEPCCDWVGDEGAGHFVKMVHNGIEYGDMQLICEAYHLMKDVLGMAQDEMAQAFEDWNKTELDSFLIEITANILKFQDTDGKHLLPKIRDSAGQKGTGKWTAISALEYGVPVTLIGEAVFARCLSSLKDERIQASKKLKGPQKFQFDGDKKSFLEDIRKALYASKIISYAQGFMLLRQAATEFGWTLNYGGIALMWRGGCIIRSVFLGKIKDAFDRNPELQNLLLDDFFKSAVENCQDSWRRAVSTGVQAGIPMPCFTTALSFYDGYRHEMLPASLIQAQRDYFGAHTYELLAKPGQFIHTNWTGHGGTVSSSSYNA
# Calcium-activated potassium channel subunit alpha-1 (Homo sapiens) + Leucine-rich repeat-containing protein 26 (Homo sapiens), sequence (Q2I0M4 whole entry, looked up, one chain of several): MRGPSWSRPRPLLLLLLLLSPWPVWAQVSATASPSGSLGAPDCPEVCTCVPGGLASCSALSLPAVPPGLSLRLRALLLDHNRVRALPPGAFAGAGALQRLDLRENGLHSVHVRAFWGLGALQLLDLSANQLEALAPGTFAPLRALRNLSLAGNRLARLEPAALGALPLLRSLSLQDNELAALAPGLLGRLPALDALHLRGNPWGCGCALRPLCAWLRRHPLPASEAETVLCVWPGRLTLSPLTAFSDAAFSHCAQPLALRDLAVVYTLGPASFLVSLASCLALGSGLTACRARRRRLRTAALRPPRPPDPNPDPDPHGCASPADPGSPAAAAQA
# NAD(+) hydrolase SARM1 (Homo sapiens), sequence (Q6SZW1 whole entry, looked up, the tested form may be a part): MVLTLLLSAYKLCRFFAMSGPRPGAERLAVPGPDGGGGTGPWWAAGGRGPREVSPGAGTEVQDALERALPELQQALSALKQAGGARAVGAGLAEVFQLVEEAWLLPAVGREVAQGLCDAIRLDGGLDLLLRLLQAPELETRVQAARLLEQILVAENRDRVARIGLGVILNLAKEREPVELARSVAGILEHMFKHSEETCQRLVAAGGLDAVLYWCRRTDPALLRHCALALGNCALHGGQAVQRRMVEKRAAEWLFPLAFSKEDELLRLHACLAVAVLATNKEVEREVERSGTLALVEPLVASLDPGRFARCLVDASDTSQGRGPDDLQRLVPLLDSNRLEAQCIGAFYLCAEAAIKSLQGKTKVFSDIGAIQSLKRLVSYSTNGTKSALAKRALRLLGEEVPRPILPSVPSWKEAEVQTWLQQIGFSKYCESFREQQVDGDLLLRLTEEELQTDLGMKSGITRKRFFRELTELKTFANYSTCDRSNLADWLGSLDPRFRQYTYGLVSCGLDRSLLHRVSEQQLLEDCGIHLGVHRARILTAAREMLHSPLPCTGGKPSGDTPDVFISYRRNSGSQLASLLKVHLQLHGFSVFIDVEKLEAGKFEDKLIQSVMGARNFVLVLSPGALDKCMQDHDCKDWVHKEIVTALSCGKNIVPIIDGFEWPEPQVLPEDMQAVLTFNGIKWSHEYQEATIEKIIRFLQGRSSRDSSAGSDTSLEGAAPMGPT
compound,measurement,setting,value
CCN(CC)CCOC(=O)c1ccc(N)cc1,nuclear beta-catenin stimulation,[1]; at 10 µM,0.6% (inactive)
same,nuclear beta-catenin stimulation,"[1]; stimulation, at 2 µM",-0.3%
same,insulin secretion stimulation,[2],0.1% (inactive)
same,viability decrease,[3],2.8% (inactive)
same,tube area decrease,[4],7% (inactive)
same,GLP1 secretion stimulation,[5],-0.7% (inactive)
same,inhibition of viability,[6],4.2% (inactive)
same,viability decrease (inhibition),[7],56.5% (active)
same,viability decrease (inhibition),[8],1.05% (inactive)
same,inhibition,[9],2.32% (inactive)
same,red/green cell ratio (normalised),[10],1.08 (inactive)
same,normalised cell number,[10]; [16],0.95
same,normalised cell number,[10]; [17],1.03
same,z-score,[11]; [18],-0.214 (inactive) and -0.849 (inactive)
same,z-score,[11]; [19],-0.241 and -0.347
same,remaining NAD,[12],10 nM (inactive)
same,luciferase signal,[13],92 AU (inactive)
same,log fold change Tl+ flux,F380Y,-0.0653 (inactive)
same,log fold change Tl+ flux,F380Y/beta2Delta,0.0223 (inactive)
same,log fold change Tl+ flux,[14],0.0123 (inactive)
same,log fold change Tl+ flux,R275C,-0.00878 (inactive)
same,log fold change Tl+ flux,R275C/beta1,-0.0214 (inactive)
same,log fold change Tl+ flux,R275C/beta2Delta,0.0278 (inactive)
Cc1nc2ccccn2c(=O)c1CCN1CCC(C(=O)c2ccc(F)cc2)CC1,nuclear beta-catenin stimulation,[1]; at 10 µM,-0.7% (inactive)
same,nuclear beta-catenin stimulation,"[1]; stimulation, at 2 µM",-2.4%
same,insulin secretion stimulation,[2],3.35% (inactive)
same,viability decrease,[3],24.3% (inactive)
same,tube area decrease,[4],6% (inactive)
same,GLP1 secretion stimulation,[5],10.6% (inactive)
same,inhibition of viability,[6],67.9% (active)
same,viability decrease (inhibition),[7],30.7% (inactive)
same,viability decrease (inhibition),[8],11.5% (inactive)
same,inhibition,[9],0.157% (inactive)
same,red/green cell ratio (normalised),[10],1.29 (inactive)
same,normalised cell number,[10]; [16],0.87
same,normalised cell number,[10]; [17],1.12
same,z-score,[11]; [18],-0.0109 (inactive)
same,z-score,[11]; [19],-0.116
same,remaining NAD,[12],10 nM (inactive)
same,luciferase signal,[13],52 AU (inactive)
same,log fold change Tl+ flux,F380Y,0.00566 (inactive)
same,log fold change Tl+ flux,F380Y/beta2Delta,-0.00369 (inactive)
same,log fold change Tl+ flux,[14],-0.0679 (inactive)
same,log fold change Tl+ flux,R275C,-0.025 (inactive)
same,log fold change Tl+ flux,R275C/beta1,-0.0266 (inactive)
same,log fold change Tl+ flux,R275C/beta2Delta,-0.0363 (inactive)
CN(C)CCCN1c2ccccc2Sc2ccc(Cl)cc21,nuclear beta-catenin stimulation,[1]; at 10 µM,5.5% (inactive)
same,nuclear beta-catenin stimulation,"[1]; stimulation, at 2 µM",0.9%
same,insulin secretion stimulation,[2],8.9% (inactive)
same,viability decrease,[3],82% (active)
same,tube area decrease,[4],68.7% (active)
same,GLP1 secretion stimulation,[5],15.5% (inactive)
same,inhibition of viability,[6],96.1% (active)
same,viability decrease (inhibition),[7],128% (active)
same,viability decrease (inhibition),[8],93.1% (active)
same,inhibition,[9],10.5% (inactive)
same,red/green cell ratio (normalised),[10],1.34 (inactive)
same,normalised cell number,[10]; [16],0.97
same,normalised cell number,[10]; [17],1.3
same,z-score,[11]; [18],2.27 (active) and 0.163 (inactive) and 0.651 (inactive)
same,z-score,[11]; [19],-0.778 and 0.446 and 0.902
same,remaining NAD,[12],10 nM (inactive)
same,luciferase signal,[13],68 AU (inactive)
same,log fold change Tl+ flux,F380Y,0.156 (active)
same,log fold change Tl+ flux,F380Y/beta2Delta,0.221 (active)
same,log fold change Tl+ flux,[14],0.0114 (inactive)
same,log fold change Tl+ flux,R275C,-0.0248 (inactive)
same,log fold change Tl+ flux,R275C/beta1,0.272 (active)
same,log fold change Tl+ flux,R275C/beta2Delta,0.103 (active)
CCCCNC(=O)NS(=O)(=O)c1ccc(C)cc1,nuclear beta-catenin stimulation,[1]; at 10 µM,0.2% (inactive)
same,nuclear beta-catenin stimulation,"[1]; stimulation, at 2 µM",3.2%
same,insulin secretion stimulation,[2],3.85% (inactive)
same,viability decrease,[3],-5.6% (inactive)
same,tube area decrease,[4],5.7% (inactive)
same,GLP1 secretion stimulation,[5],6.7% (inactive)
same,inhibition of viability,[6],-6.5% (inactive)
same,viability decrease (inhibition),[7],-6% (inactive)
same,viability decrease (inhibition),[8],-5.4% (inactive)
same,inhibition,[9],-14.4% (inactive)
same,red/green cell ratio (normalised),[10],1.12 (inactive)
same,normalised cell number,[10]; [16],1.03
same,normalised cell number,[10]; [17],1.15
same,z-score,[11]; [18],-0.283 (inactive) and 0.394 (inactive) and 0.614 (inactive)
same,z-score,[11]; [19],-0.151 and -0.133 and 0.0575
same,remaining NAD,[12],10 nM (inactive)
same,luciferase signal,[13],36 AU (inactive)
same,log fold change Tl+ flux,F380Y,-0.00894 (inactive)
same,log fold change Tl+ flux,F380Y/beta2Delta,0.0378 (inactive)
same,log fold change Tl+ flux,[14],-0.0258 (inactive)
same,log fold change Tl+ flux,R275C,-0.0266 (inactive)
same,log fold change Tl+ flux,R275C/beta1,-0.0147 (inactive)
same,log fold change Tl+ flux,R275C/beta2Delta,0.0266 (inactive)
CC(C)NCC(O)c1cc(O)cc(O)c1 (configuration not stated),nuclear beta-catenin stimulation,[1]; at 10 µM,1.6% (inactive)
same,nuclear beta-catenin stimulation,"[1]; stimulation, at 2 µM",0.9%
same,insulin secretion stimulation,[2],1.2% (inactive)
same,viability decrease,[3],6% (inactive)
same,tube area decrease,[4],3.6% (inactive)
same,GLP1 secretion stimulation,[5],2.2% (inactive)
same,inhibition of viability,[6],-11.2% (inactive)
same,viability decrease (inhibition),[7],-1.6% (inactive)
same,viability decrease (inhibition),[8],-9.9% (inactive)
same,inhibition,[9],-6.42% (inactive)
same,red/green cell ratio (normalised),[10],1.18 (inactive)
same,normalised cell number,[10]; [16],1.02
same,normalised cell number,[10]; [17],1.2
same,fold change,[15],1.13 (inactive) and 0.914 (inactive) and 0.836 (inactive)
same,z-score,[11]; [18],0.509 (inactive)
same,z-score,[11]; [19],0.459
same,remaining NAD,[12],10 nM (inactive)
same,luciferase signal,[13],92 AU (inactive)
same,log fold change Tl+ flux,F380Y,-0.0466 (inactive)
same,log fold change Tl+ flux,F380Y/beta2Delta,0.0418 (inactive)
same,log fold change Tl+ flux,[14],0.0135 (inactive)
same,log fold change Tl+ flux,R275C,0.0473 (inactive)
same,log fold change Tl+ flux,R275C/beta1,-0.038 (inactive)
same,log fold change Tl+ flux,R275C/beta2Delta,0.0259 (inactive)
O=C(CCCN1CC=C(n2c(=O)[nH]c3ccccc32)CC1)c1ccc(F)cc1,nuclear beta-catenin stimulation,[1]; at 10 µM,1% (inactive)
same,nuclear beta-catenin stimulation,"[1]; stimulation, at 2 µM",0.3%
same,insulin secretion stimulation,[2],2.7% (inactive)
same,viability decrease,[3],-5.9% (inactive)
same,tube area decrease,[4],16.2% (inactive)
same,GLP1 secretion stimulation,[5],-0.5% (inactive)
same,inhibition of viability,[6],28.5% (inactive)
same,viability decrease (inhibition),[7],10.4% (inactive)
same,viability decrease (inhibition),[8],3.7% (inactive)
same,inhibition,[9],12.8% (inactive)
same,red/green cell ratio (normalised),[10],0.96 (inactive)
same,normalised cell number,[10]; [16],0.94
same,normalised cell number,[10]; [17],0.9
same,z-score,[11]; [18],-0.163 (inactive) and 0.567 (inactive)
same,z-score,[11]; [19],-0.119 and 0.175
same,remaining NAD,[12],10 nM (inactive)
same,luciferase signal,[13],68 AU (inactive)
same,log fold change Tl+ flux,F380Y,0.0359 (inactive)
same,log fold change Tl+ flux,F380Y/beta2Delta,0.058 (inactive)
same,log fold change Tl+ flux,[14],-0.0307 (inactive)
same,log fold change Tl+ flux,R275C,0.0212 (inactive)
same,log fold change Tl+ flux,R275C/beta1,0.0837 (active)
same,log fold change Tl+ flux,R275C/beta2Delta,0.0699 (inactive)
CN(C)CCC=C1c2ccccc2CCc2ccccc21,nuclear beta-catenin stimulation,[1]; at 10 µM,-0.4% (inactive)
same,nuclear beta-catenin stimulation,"[1]; stimulation, at 2 µM",1.1%
same,insulin secretion stimulation,[2],41.5% (active)
same,viability decrease,[3],-59% (inactive)
same,tube area decrease,[4],25% (inactive)
same,GLP1 secretion stimulation,[5],5% (inactive)
same,inhibition of viability,[6],21.5% (inactive)
same,viability decrease (inhibition),[7],72.1% (active)
same,viability decrease (inhibition),[8],-1.8% (inactive)
same,inhibition,[9],6.7% (inactive)
same,red/green cell ratio (normalised),[10],1 (inactive)
same,normalised cell number,[10]; [16],1.31
same,normalised cell number,[10]; [17],1.31
same,z-score,[11]; [18],-0.201 (inactive) and -0.81 (inactive)
same,z-score,[11]; [19],-0.129 and 0.0803
same,remaining NAD,[12],10 nM (inactive)
same,luciferase signal,[13],36 AU (inactive)
same,log fold change Tl+ flux,F380Y,0.184 (active)
same,log fold change Tl+ flux,F380Y/beta2Delta,0.179 (active)
same,log fold change Tl+ flux,[14],0.0267 (inactive)
same,log fold change Tl+ flux,R275C,0.07 (inactive)
same,log fold change Tl+ flux,R275C/beta1,0.106 (inactive)
same,log fold change Tl+ flux,R275C/beta2Delta,0.128 (active)
